Dicer processing: inhibitors of Dicer pre-microRNA processing, primary screen, biochemical, cat-ELCCA, chemiluminescence; Endoribonuclease Dicer (Homo sapiens), Q9UPY3; cat-ELCCA pre-miR-21 Dicer processing; hits give high values; z-score at 25 µM; 47,000 tested, 6% active; in the data active = z-score above about 3, passing the limit was not always enough;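 also: plate controls were vehicle for no effect and no enzyme for full effect; higher signal means more uncleaved substrate so more Dicer inhibition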
Target sequence (Q9UPY3 whole entry, looked up): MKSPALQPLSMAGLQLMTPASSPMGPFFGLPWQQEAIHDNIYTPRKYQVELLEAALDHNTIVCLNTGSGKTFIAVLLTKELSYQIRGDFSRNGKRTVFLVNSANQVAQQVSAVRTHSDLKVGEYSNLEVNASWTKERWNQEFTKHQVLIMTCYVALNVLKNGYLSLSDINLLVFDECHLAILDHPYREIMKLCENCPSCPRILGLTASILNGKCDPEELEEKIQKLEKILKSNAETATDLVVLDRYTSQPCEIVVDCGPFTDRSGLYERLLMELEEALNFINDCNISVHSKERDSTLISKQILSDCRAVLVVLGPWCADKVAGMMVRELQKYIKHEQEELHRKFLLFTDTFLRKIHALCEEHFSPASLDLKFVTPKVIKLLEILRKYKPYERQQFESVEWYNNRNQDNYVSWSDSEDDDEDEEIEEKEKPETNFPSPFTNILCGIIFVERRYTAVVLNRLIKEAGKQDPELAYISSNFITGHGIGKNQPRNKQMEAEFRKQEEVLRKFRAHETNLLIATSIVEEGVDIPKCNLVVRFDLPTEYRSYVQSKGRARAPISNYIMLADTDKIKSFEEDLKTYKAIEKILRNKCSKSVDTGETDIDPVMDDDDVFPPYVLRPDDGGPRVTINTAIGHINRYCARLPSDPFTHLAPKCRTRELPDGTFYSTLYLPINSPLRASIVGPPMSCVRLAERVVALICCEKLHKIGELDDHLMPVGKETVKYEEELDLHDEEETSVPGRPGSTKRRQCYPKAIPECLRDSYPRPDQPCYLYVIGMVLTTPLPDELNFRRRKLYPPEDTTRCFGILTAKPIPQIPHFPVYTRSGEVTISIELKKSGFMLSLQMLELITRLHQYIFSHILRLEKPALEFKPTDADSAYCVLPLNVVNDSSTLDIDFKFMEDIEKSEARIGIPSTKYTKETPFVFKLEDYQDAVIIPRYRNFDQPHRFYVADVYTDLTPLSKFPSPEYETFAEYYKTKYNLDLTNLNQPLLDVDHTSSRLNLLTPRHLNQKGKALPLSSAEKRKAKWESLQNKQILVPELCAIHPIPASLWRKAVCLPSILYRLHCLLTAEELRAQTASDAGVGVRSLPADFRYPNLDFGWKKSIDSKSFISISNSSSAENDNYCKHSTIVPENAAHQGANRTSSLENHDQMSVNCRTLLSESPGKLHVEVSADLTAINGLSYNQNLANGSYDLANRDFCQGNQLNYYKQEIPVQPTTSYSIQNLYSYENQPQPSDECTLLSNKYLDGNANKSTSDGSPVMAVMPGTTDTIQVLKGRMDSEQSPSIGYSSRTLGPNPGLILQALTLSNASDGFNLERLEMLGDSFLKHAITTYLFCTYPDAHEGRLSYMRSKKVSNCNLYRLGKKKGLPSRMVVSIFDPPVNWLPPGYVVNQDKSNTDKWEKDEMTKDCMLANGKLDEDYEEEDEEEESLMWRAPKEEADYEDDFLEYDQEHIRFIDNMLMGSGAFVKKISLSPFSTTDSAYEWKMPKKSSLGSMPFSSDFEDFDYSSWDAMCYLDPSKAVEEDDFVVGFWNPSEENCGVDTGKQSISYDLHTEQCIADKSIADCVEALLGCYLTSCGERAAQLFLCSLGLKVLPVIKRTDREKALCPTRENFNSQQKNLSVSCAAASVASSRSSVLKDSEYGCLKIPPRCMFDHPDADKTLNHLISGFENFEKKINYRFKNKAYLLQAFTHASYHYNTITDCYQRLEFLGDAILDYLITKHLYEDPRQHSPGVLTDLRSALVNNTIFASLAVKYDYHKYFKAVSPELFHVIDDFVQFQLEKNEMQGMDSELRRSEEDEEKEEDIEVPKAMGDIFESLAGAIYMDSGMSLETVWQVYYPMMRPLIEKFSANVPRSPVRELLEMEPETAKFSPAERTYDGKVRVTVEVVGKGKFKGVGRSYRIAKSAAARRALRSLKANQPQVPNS
* = called active by the depositor. The sample as a whole holds a higher share of hits than the screen did.

SMILES	Dicer processing
O=C(O)c1cc(Nc2nc(-c3cccnc3)cs2)ccc1O	1.2
C(/C=C/C=C/Nc1ccccc1)=Nc1ccccc1	0.52
Cc1c(C)c(C)c(S(=O)(=O)Oc2cc(Cl)cc(Cl)c2)c(C)c1C	-0.02
CSc1nc2ccccc2c(=O)n1CCc1ccccc1	-0.42
Cc1ccc2c(c1)-c1cc(C)nn1C(c1ccccc1O)N2 (stereo not given)	-0.25
Cc1ccc(N2CC(O)=C(c3nc4ccccc4s3)C2=N)cc1	0.48
Cc1cc(C)nc(N2N=C(CSc3nnnn3-c3ccccc3)CC2=O)n1	-1.5
COc1ccc(OC)c(CNc2nc3ccccc3n2C)c1	2.5
CCOC(=O)CSc1nc2sc3c(c2c(=O)n1-c1ccc(OC)cc1)CCC3	1.1
COC(=O)c1ccc(C(=O)Nc2c(C(N)=O)oc3ccccc23)cc1	3.6*
COC(=O)c1c(NC(=O)C2COc3ccccc3O2)sc2c1CCCC2 (stereo not given)	0.53
O=S(=O)(c1ccc(Cl)cc1)n1cnc2ccccc21	2.5
CCCOC(=O)C1C2C=CC3(CN(c4ccc(C)cc4)C(=O)C13)O2 (stereo not given)	-0.31
COc1ccc(-c2csc(NC3=NS(=O)(=O)c4ccccc43)n2)cc1	2.9
O=c1oc2cc(S(=O)(=O)N3CCCC3)ccc2c2ccc(S(=O)(=O)N3CCCC3)cc12	3.5*
Cc1cc(=O)n(-c2ccc(Cl)c(Cl)c2)[nH]1	-2.9
COc1ccccc1NC(=O)c1c(NC(=O)c2ccco2)sc2c1CCC2	0.05
Nc1nc(-c2cccs2)cs1	-0.87
C=CCN(c1nc(C)c(Br)c(OC)n1)S(=O)(=O)c1ccc(C)cc1	3.6*
CN(C)c1c(F)cc(C(=O)Nc2cc(C(F)(F)F)cc(C(F)(F)F)c2)cc1F	12
O=C(Nc1ccccc1)NC1Cc2ccccc2C1	-0.46
CNC(=O)c1ccccc1-[s+]1c2ccccc2c(=O)n1C (stereo not given)	1.8
CCc1ccccc1NNC(=O)CCc1ccccc1	-0.71
O=C(NCc1ccc(C(F)(F)F)cc1)c1cc2ccc3ccccc3c2s1	2.8
COCCCNC(=S)NNC(=O)c1ccc(C(F)(F)F)cc1	-4.6
SMILES	Dicer processing
CC1(C(=O)N2CCCCC2)CCC(C(=O)N2CCCCC2)C1(C)C (stereo not given)	1.9
Cc1cc(C)nc(SCC(=O)c2ccc(O)cc2O)n1	0.35
O=S(=O)(NNC(=S)Nc1ccccc1F)c1ccc(Cl)cc1	0.15
C#CC(CC)(CC)NC(=O)c1sc2ccccc2c1Cl	-0.48
COC(=O)c1ccc(CN)cc1	-2.1
CCOc1ccc(-c2n[nH]c(C)c2Oc2ccc(F)cc2)c(O)c1	2.3
COc1ccc(C2CC(=O)C3=C(C2)Nc2ncnn2C3c2ccccc2)cc1 (stereo not given)	2.9
Oc1cccnc1Cc1ccccc1	-0.27
COc1ccc(-c2oc3ccccc3c(=O)c2Cl)cc1	-3.7
CC(C)=N/N=C1/N=C(c2ccc(Cl)cc2)CS1	5.2*
COc1ccc(N2C(=O)C3C4c5ccccc5C(c5ccccc54)C3C2=O)cc1 (stereo not given)	1.5
CCCOC(=O)C(CC)Oc1ccc2c(=O)c(Oc3ccccc3Cl)coc2c1 (stereo not given)	-0.81
c1ccc(Cn2c(NCc3ccco3)nc3ccccc32)cc1	3.7*
C#CCOC(=O)NC(=O)c1c(-c2c(Cl)cccc2Cl)noc1C	3.2*
CN(CCc1ccccn1)Cc1ccc(Cl)cc1	3.7*
CCOC(=O)C1=C(C)NC2=C(C(=O)CC(c3ccc(Cl)cc3)C2)C1c1ccc(N(C)C)cc1 (stereo not given)	1.7
Nc1sc(-c2ccccc2)cc1-c1n[nH]c(=S)n1-c1ccc(F)cc1	-0.78
Cc1ccc2c(N)c(C(N)=O)sc2n1	-0.93
O=C(/C=C/OC(=O)c1ccc(Cl)c(Cl)c1)c1ccc(Cl)cc1	0.93
COc1ccc(-c2nc3cc(N)ccc3o2)cc1OC	2.5
CCC1CCCN(S(=O)(=O)c2ccc(C)cc2)C1 (stereo not given)	0.24
N#C/C(=C\c1c(Cl)cccc1Cl)S(=O)(=O)c1cccs1	-0.95
O=S(=O)(c1ccc(-c2cn3ccccc3n2)cc1)N1CCOCC1	0.9
FC(F)(F)c1cnc(NCc2cccnc2)c(Cl)c1	0.67
COCCCN1CN=C(NS(=O)(=O)c2ccc(C)cc2)NC1	-2.5
SMILES	Dicer processing
CC1CCCCN1S(=O)(=O)c1cc(Cl)c(Cl)cc1Cl (stereo not given)	-0.85
O=C(Nc1cccnc1)c1cc2n(n1)C(C(F)(F)F)CC(c1ccco1)N2 (stereo not given)	0
CCOC(=O)c1cnc(C(F)(F)F)nc1Oc1ccccc1	0.7
O=C1NC(c2ccc(OCc3ccccc3)cc2)Nc2sc3c(c21)CCCC3 (stereo not given)	3.6*
Cc1noc(C)c1S(=O)(=O)/N=C/N(C)C	-0.76
CCOC(=O)c1c(NC(=O)Nc2sc(C)c(-c3ccccc3)c2C(=O)OCC)sc(C)c1-c1ccccc1	-1.7
C#CC(CC)(CC)Nc1ccsc1C(=O)O	2
Cc1ccc(C2=NN3C(C2)c2ccccc2OC3c2ccncc2)cc1 (stereo not given)	6.9*
Cc1ccc(/C(O)=C2/C(=O)C(=O)N(CCCN3CCOCC3)C23C(=O)N(C)c2ccccc23)cc1F (stereo not given)	-3.9
Cc1ccc(C)n1-c1ccc(C2(O)CCSc3ccccc32)cc1 (stereo not given)	2.4
CN(C)c1ccc(C2Nc3ccc(C(=O)c4ccccc4)cc3NC3=C2C(=O)CCC3)cc1 (stereo not given)	5*
COc1ccc(OC)c(Sc2ccc(Cl)cc2[N+](=O)[O-])c1	0.07
CC(=O)Oc1cccc(-c2nc3ccc(OC(C)=O)cc3c(=O)o2)c1	0
CSC(SC)=C(C#N)C(=O)c1cccc(C)c1	-0.63
O=C1SC(Nc2cccc(Cl)c2)C(=O)N1c1ccccc1 (stereo not given)	0.86
CC1(C)CCC(=O)N(c2ccc(N3CCOCC3)cc2)C1=O	1.9
Nc1ncn(C(=O)c2ccccc2)n1	4.5*
Cc1ccc(OS(=O)(=O)c2cc(C)c(Cl)cc2C)c(Br)c1	0.29
O=C1C(=O)N(CCCn2ccnc2)C(c2cccnc2)/C1=C(\O)c1ccc(Cl)cc1 (stereo not given)	2
Cn1c(=O)c2c(nc(Cl)n2Cc2ccc(F)cc2)n(C)c1=O	3.1*
O=C(Nc1ccc2c(c1)OCO2)c1cnn2c(C(F)(F)F)cc(-c3ccco3)nc12	-0.3
CN(C)C(=S)SCC(=O)c1ccc(Cl)cc1	4.9*
c1cnc2nc(CSC3=NCCS3)cn2c1	0.28
Cc1onc(-c2c(Cl)cccc2Cl)c1NC(=O)OCCOc1ccc(Cl)cc1Cl	-0.91
O=C(NCc1ccco1)C1Sc2nnc(-c3ccccc3)n2NC1c1ccc(Cl)cc1 (stereo not given)	-0.76
CN1CCN(Cc2c(O)ccc3c(=O)c(-c4ccccc4Cl)c(C(F)(F)F)oc23)CC1	0.74
N#Cc1cc(Br)c(OC(=O)c2ccc(Br)o2)c(Br)c1	-1.2
Cc1ccc(C(=O)O)cc1N1C(=O)CCC1=O	4.7*
COc1ccc(C(=O)N2CCSC2=S)cc1	0.68

Assay outcomes as filed in PubChem BioAssay.
